In PubChem BioAssay:
Active and inactive are the calls of the source. Unless noted, the rule behind the calls is not given here.

Assays:
[1] = test system: Wnt5a (protein binding on small-molecule microarray); assay: Wnt5a binders on small-molecule microarray, primary screen, biophysical, 635/667 nm fluorescence (AID 1142); conditions: 635 nm fluorescence, higher = more signal;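 note: fluorescence read at 667 nm with signal to noise per printed feature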
[2] = cell viability in Huh7 cells, primary screen, cytotoxicity control for HCV replication inhibitor project, CellTiter-Glo luminescence, basal, 48 h (AID 1143); conditions: Huh7 HCV replicon, higher = more signal, called active from +8 up or from −8 down;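 note: Huh7 hepatoma cells carrying a hepatitis C replication reporter with no stimulus; test concentration not given here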
[3] = P. aeruginosa biofilm formation inhibitors, primary screen, PAO1 strain, BacTiter-Glo luminescence, LB-PBS (AID 1144); conditions: 12 h, higher = more signal
[4] = CREB reporter modulators without forskolin, primary screen, cell-based, PC12, CRE-LacZ reporter, unstimulated (AID 1145); conditions: no forskolin, luminescence, 4.5 h, higher = more signal, called active from +8 up or from −8 down
[5] = CREB reporter modulators under forskolin, primary screen, cell-based, PC12, CRE-LacZ reporter, forskolin-stimulated (AID 1146); conditions: luminescence, 4.5 h, higher = more signal, called active from +8 up or from −8 down;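 note: PC12 cells with 6xCRE LacZ reporter stimulated by forskolin 10 µM; beta-galactosidase reporter signal reflecting CREB driven transcription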
[6] = target: Streptavidin (Streptomyces avidinii) (UniProt P22629); assay: streptavidin binders on small-molecule microarray, primary screen, artefact control for SMM compound annotation, biophysical, 635/667 nm fluorescence (AID 1147); conditions: streptavidin binding, higher = more signal;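 note: signal reflects streptavidin binding to arrayed compounds as a control protein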
[7] = small-molecule binders of probe aInhba, primary screen, biochemical, small-molecule microarray, 635/667 nm fluorescence (AID 1148); conditions: higher = more signal;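 note: score merges 667nm spot fluorescence with signal-to-noise for antibody binding to printed compounds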
Torsin-1A (Homo sapiens) [8] = target: Torsin-1A (Homo sapiens) (UniProt O14656); assay: torsin A binders from cell lysate, primary screen, small-molecule microarray, wild-type, 635/667 nm (AID 1149); conditions: COS7 hTOR1A-WT lysate, 635 nm fluorescence, higher = more signal
Torsin-1A (Homo sapiens) [9] = target: Torsin-1A (Homo sapiens) (UniProt O14656); assay: small-molecule binders of mutant TOR1A in lysate, primary screen, cell lysate, small-molecule microarray, COS7 lysate, 635/667 nm fluorescence (AID 1150); conditions: COS7 hTOR1A mutant lysate, 635 nm fluorescence, higher = more signal;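 note: score pools 667 nm emission and signal to noise measuring lysate protein binding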
[10] = test system: Sonic hedgehog protein (Shh); assay: small-molecule binders of Shh protein, primary screen, biochemical, small-molecule microarray, 635/667 nm fluorescence (AID 1151); conditions: small-molecule microarray binding, 635 nm fluorescence; higher = more signal;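 note: Shh protein binding to compounds spotted on small-molecule microarray slides; score combines spot fluorescence intensity with signal-to-noise across triplicate slides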
[11] = E. coli DRC41 culture turbidity changes, primary screen, E. coli filamentation inducer project, strain DRC41, OD650, 48 h (AID 1152);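 note: E. coli MC1000 strain DRC41 lacking acrAB efflux pump and sulA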; conditions: E. coli DRC41 (acrAB sulA), higher = more signal, called active from +8 up or from −8 down
[12] = small-molecule binders of probe aLefty1, primary screen, biochemical, small-molecule microarray, 635/667 nm fluorescence (AID 1153); conditions: higher = more signal;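 note: score merges spot fluorescence with signal-to-noise ratio from the scanned slide images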
[13] = PSAC antagonists in infected red cells, primary screen, cell-based, P. falciparum Indochina, OD700, 1 h (AID 1154); conditions: P. falciparum Indochina infected RBC osmotic lysis, higher = more signal, called active from +8 up or from −8 down
[14] = PSAC antagonists in infected red cells, primary screen, cell-based, P. falciparum Indochina, OD700, 2 h (AID 1155);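 note: lysis reports solute entry through the parasite surface anion channel PSAC; channel blockers reduce lysis of infected cells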; conditions: P. falciparum Indochina infected erythrocytes, osmotic lysis OD700; higher = more signal, called active from +8 up or from −8 down
[15] = osmotic lysis modulators in infected erythrocytes, primary screen, PSAC antagonist project, cell-based, P. falciparum Indochina, OD700, 3 h (AID 1156); conditions: higher = more signal, called active from +8 up or from −8 down
[16] = PSAC antagonists in infected red cells, primary screen, cell-based, P. falciparum Indochina, OD700, 18 h (AID 1157); conditions: P. falciparum Indochina infected erythrocytes, osmotic lysis OD700, 18 h; higher = more signal, called active from +8 up or from −8 down
[17] = modulators of S6 phosphorylation in cells, primary screen, cell-based, A549, cytoblot, luminescence, serum-stimulated (AID 1158); conditions: A549 phospho-S6 cytoblot, 5 h, higher = more signal;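 note: serum-stimulated A549 lung adenocarcinoma cells; signal is phosphorylated S6 detected by cytoblot immunostaining with HRP secondary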
[18] = target: NADPH oxidase 2 (Homo sapiens) (UniProt P04839); assay: NOX2-dependent H2O2 signal modulators, primary screen, NOX inhibitor project, cell-based, HEK293-NOX2, PMA-stimulated, Amplex Red fluorescence (AID 1159); conditions: 45 min, higher = more signal, called active from +8 up or from −8 down; note: test concentration not given here
[19] = target: NADPH oxidase 4 (Homo sapiens) (UniProt Q9NPH5); assay: NOX4-dependent H2O2 signal modulators, primary screen, NOX inhibitor project, cell-based, HEK293-NOX4, tetracycline-induced, Amplex Red fluorescence (AID 1160); conditions: 45 min, higher = more signal, called active from +8 up or from −8 down
[20] = target: NADPH oxidase 5 (Homo sapiens) (UniProt Q96PH1); assay: NOX5-dependent H2O2 signal modulators, primary screen, NOX inhibitor project, cell-based, HEK293-NOX5, Amplex Red fluorescence (AID 1161); conditions: HEK293-NOX5, ionomycin, 45 min, higher = more signal
NADPH oxidase 5 (Homo sapiens), sequence (Q96PH1 whole entry, looked up): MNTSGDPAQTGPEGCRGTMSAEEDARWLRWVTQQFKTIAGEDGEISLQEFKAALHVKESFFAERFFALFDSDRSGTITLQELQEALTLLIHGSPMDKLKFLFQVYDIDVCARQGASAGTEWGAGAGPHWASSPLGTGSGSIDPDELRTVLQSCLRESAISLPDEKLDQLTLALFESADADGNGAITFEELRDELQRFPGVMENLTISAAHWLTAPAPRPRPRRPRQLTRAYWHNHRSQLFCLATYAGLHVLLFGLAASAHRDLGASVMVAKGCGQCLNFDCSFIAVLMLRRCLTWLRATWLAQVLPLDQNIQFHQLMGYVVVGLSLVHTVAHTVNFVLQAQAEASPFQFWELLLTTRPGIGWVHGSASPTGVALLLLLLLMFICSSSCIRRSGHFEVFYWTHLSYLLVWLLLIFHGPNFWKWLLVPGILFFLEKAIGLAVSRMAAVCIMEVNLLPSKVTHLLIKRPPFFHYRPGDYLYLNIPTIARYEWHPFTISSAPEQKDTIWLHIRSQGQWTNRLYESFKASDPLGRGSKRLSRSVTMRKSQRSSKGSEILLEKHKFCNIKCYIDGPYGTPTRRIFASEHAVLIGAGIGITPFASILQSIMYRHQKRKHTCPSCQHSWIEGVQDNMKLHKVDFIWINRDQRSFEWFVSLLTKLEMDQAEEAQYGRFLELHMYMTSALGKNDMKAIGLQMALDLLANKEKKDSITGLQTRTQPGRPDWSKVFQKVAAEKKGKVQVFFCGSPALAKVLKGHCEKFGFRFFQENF

NADPH oxidase 4 (Homo sapiens), sequence (Q9NPH5 whole entry, looked up): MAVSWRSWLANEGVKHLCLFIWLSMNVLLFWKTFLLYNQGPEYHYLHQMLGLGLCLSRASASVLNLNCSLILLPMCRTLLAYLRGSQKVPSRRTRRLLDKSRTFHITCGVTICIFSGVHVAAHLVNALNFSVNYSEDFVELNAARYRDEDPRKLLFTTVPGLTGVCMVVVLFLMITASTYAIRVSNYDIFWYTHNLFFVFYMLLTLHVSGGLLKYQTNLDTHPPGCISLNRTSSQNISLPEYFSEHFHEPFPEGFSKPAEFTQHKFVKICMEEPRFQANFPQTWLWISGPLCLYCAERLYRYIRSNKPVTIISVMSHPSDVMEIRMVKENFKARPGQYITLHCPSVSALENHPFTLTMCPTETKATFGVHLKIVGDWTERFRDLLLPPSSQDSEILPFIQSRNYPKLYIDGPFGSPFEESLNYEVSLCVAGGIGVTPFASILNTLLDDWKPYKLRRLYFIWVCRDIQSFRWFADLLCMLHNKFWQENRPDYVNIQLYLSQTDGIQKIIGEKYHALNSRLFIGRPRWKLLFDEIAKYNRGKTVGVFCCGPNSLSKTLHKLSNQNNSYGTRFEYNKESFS
Torsin-1A (Homo sapiens), sequence (O14656 whole entry, looked up): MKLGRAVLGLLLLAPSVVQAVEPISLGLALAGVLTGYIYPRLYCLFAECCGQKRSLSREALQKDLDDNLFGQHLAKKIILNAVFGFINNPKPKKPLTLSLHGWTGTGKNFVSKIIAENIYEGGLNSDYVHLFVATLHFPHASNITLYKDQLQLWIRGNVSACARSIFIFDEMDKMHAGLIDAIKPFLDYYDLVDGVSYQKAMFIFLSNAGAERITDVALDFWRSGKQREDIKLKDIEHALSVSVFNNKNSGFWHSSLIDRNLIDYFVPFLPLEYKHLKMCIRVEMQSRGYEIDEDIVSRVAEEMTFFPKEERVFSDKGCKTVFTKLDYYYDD
NADPH oxidase 2 (Homo sapiens), sequence (P04839 whole entry, looked up): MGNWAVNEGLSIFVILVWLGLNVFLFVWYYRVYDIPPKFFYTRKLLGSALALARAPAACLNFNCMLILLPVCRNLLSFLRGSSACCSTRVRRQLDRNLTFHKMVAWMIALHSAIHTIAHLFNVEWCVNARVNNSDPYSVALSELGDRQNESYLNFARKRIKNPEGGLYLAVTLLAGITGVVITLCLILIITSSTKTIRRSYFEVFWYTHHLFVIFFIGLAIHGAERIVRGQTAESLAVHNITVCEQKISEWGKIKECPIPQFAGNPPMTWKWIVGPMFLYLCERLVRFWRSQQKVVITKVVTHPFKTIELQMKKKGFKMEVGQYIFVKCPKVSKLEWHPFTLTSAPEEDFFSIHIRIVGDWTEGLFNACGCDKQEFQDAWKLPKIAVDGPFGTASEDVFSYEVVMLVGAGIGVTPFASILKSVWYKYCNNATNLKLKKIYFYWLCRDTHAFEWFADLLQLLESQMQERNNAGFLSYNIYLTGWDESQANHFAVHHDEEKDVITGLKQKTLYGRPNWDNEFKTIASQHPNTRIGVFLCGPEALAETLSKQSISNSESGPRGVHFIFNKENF
Streptavidin (Streptomyces avidinii), sequence (P22629 whole entry, looked up): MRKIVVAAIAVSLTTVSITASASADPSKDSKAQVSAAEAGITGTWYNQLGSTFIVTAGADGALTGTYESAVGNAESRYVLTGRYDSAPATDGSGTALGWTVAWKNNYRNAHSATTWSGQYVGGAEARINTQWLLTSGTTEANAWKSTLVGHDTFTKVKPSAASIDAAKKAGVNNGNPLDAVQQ

SMILES	composite z-score [1]	z-score [2]	z-score [3]	z-score [4]	z-score [5]	composite z-score [6]	composite z-score [7]	composite z-score (Torsin-1A (Homo sapiens) [8])	composite z-score (Torsin-1A (Homo sapiens) [9])	composite z-score [10]	z-score [11]	composite z-score [12]	z-score [13]	z-score [14]	z-score [15]	z-score [16]	z-score [17]	z-score [18]	z-score [19]	z-score [20]
CCCC[C@H]1OB(O)C[C@H]2C1=C(COC)C[C@H]1C(=O)N(C)C(=O)[C@H]12	0.277	0.203 (inactive)	0.573 (inactive)	0.76 (inactive)	0.505 (inactive)	0.727	-0.0093	0.408	0.301	1.32	-0.971 (inactive)	-0.196	0.431 (inactive)	0.0082 (inactive)	-1.19 (inactive)	0.232 (inactive)	-0.18	-0.251 (inactive)	0.221 (inactive)	0.786
C=CCC(OC(C)=O)[C@@H]1[C@@H](N(Cc2cccc3ccccc23)C(=O)c2ccc(-c3ccccc3)cc2)c2cc(OCCCO)ccc2N1C(=O)c1ccc2ccccc2c1 (stereo not given in full)	-0.0128	0.107 (inactive)	-0.815 (inactive)	0.222 (inactive)	0.0667 (inactive)	0.486	0.0816	-0.219	-0.0217	0.711	-0.495 (inactive)	0.0153	0.135 (inactive)	0.396 (inactive)	-0.182 (inactive)	0.0644 (inactive)	0.174	-0.608 (inactive)	0.624 (inactive)	-0.535
O=C1NC(=O)C2C1C=CC(C(O)c1cccs1)N2Nc1ccc(Cl)cc1Cl (stereo not given)	-0.0653	0.0581 (inactive)	-0.24 (inactive)	-0.136 (inactive)	-0.109 (inactive)	-0.695	-0.118	0.352	0.112	-0.0963	-0.713 (inactive)	-0.012	2.33 (inactive)	1.32 (inactive)	-0.0207 (inactive)	1.34 (inactive)	-0.27	-0.483 (inactive)	-4.81 (inactive)	-1.57
CC(C)[Si](C#Cc1ccc(Oc2ccccc2)cc1)(O[Si](C#Cc1ccc(Oc2ccccc2)cc1)(C(C)C)C(C)C)C(C)C	0.253	0.479 (inactive)	-0.614 (inactive)	0.6 (inactive)	-0.378 (inactive)	-0.286	0.0403	0.567	0.514	1.05	0.555 (inactive)	-0.103	2.62 (inactive)	1.85 (inactive)	0.226 (inactive)	1.39 (inactive)	0.335	1.49 (inactive)	1.46 (inactive)	-1.34
COCCOC(=O)N1C(=O)[C@@]2(c3cc(C#CCCO)ccc31)[C@H](C(=O)N1CCCCCCC1)[C@H]1C(=O)O[C@H](c3ccccc3)[C@H](c3ccccc3)N1[C@@H]2c1ccc(OCCO)cc1	0.87	-1.2 (inactive)	-0.589 (inactive)	-0.581 (inactive)	-0.571 (inactive)	1.43	1.38	1.8	1.44	1.53	0.712 (inactive)	2.45	7.78 (inactive)	1.37 (inactive)	-1.22 (inactive)	0.982 (inactive)	-0.215	0.931 (inactive)	0.94 (inactive)	0.603
C=C[C@@H](COC(=O)OC(C)(C)C)N(Cc1ccc(OC)cc1)S(=O)(=O)c1ccc(Br)cc1	0.0249	-1.75 (inactive)	0.551 (inactive)	3.04 (inactive)	1.88 (inactive)	0.603	-0.0332	0.604	0.299	1.57	-1.13 (inactive)	-0.0094	1.4 (inactive)	-0.0352 (inactive)	-0.856 (inactive)	-0.0871 (inactive)	-0.273	-0.348 (inactive)	0.525 (inactive)	-1.28
C[C@H]1C2[C@H](Cc3ccccc3)NC(=O)[C@]23C(=O)N[C@H](Cc2ccccc2)C(=O)N2CCC[C@H]2C(=O)NC/C=C\C/C=C/C3[C@@H]2O[C@]12C (stereo not given in full)	0.072	-0.832 (inactive)	-1.44 (inactive)	0.403 (inactive)	-0.399 (inactive)	0.206	-0.126	0.221	0.44	0.639	0.637 (inactive)	-0.026	1.4 (inactive)	-1.49 (inactive)	-1.3 (inactive)	-2.52 (inactive)	0.477	0.977 (inactive)	1.14 (inactive)	1.73
CCOC(=O)C[C@H]1[C@H](OC(=O)c2ccc(C(=O)c3ccccc3)cc2)[C@@H](NC(=O)c2ccccc2)c2cc(OCCCO)ccc2N1C(=O)c1ccc2ccccc2n1	0.152	-0.0123 (inactive)	0.0501 (inactive)	3.66 (inactive)	-0.712 (inactive)	1.22	-0.0468	0.478	0.179	-0.25	0.181 (inactive)	-0.328	2.66 (inactive)	0.748 (inactive)	-0.2 (inactive)	0.454 (inactive)	-0.0519	-1.14 (inactive)	0.923 (inactive)	1.94
